HT1080 IDH1KD tx: HT-1080 IDH1 knockdown cell toxicity (counter line) | Potency, µM (doses to about 46.1 µM), for the others: at the highest dose activity, negative = toxicity, hits mostly cytotoxic | 2% of 360,000 active | HT-1080 IDH1 knockdown viability, ATP luminescence, 48 h;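 also: 0% = DMSO wells and -100% = cell-free medium wells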
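IDH1KD HT-1080 cells, 750/well, RPMI + 5% FBS; compound pinned after 2 h settling; 48 h, 37 °C; CellTiter-Glo luminescence; % activity normalised to DMSO and no-cell wells; curves fitted, classed by r2 and efficacy.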
MCF10A rereplic: DNA re-replication induction in MCF 10a cells; MCF 10A DNA re-replication, Hoechst nuclear intensity, 48 h; Potency, µM (doses to about 46.1 µM), inactives show top-dose activity, positive = re-replication, hits mostly activators; 2.9% of 350,000 active; also: % of control where 0% means no effect; nearly all actives have a fitted effect of over 50% in size
SW480 rereplic: DNA re-replication induction in SW480 cells; SW480 DNA re-replication, Hoechst DNA content imaging, 48 h; Potency, µM (top dose mostly 46.1 µM), without a hit: at the highest dose re-replication activation, actives largely listed as activators; 1.8% of 340,000 active; also: % of control where 0% means no effect; nearly all actives have a fitted effect of over 55% in size
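Compounds, transferred as 23 nL by pin tool, were incubated with cells for 48 hr; DNA content per nucleus was then quantified by Hoechst staining and fluorescence plate imaging.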
KB-3-1 tox: kills parental KB-3-1 adenocarcinoma cells. KB-3-1 viability, CellTiter-Glo ATP luminescence, 72 h. AID 1347075. 1.4% of 400,000 active. Potency, µM (titrated, usually from 46.1 µM), most hits filed as cytotoxic; also: % is scaled to controls: 0 for no effect and ±100 for the full control effect; nearly all actives have a fitted effect of over 60% in size
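Parental KB-3-1 viability, qHTS format: 72 h compound exposure, 37 °C; CellTiter-Glo; media-only wells and DMSO plates as controls; concentration-effect fits on corrected data.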
HT1080-NT tox: kills 2HG-producing HT-1080-NT fibrosarcoma cells. HT-1080-NT fibrosarcoma viability, CellTiter-Glo ATP luminescence, 48 h. Potency, µM (doses to about 46.1 µM), for the others: at the top dose activity, negative = less viability, usual class: cytotoxic. 1.6% of 360,000 active. AID 686970;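 also: NT is the 2HG producing partner of a matched IDH1 knockdown line; 0% = DMSO-treated cells and -100% = media-only wells without cells; nearly all actives have a fitted effect of over 55% in size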
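Viability by CellTiter-Glo luminescence after 48 h compound exposure at 37C of HT-1080-NT cells (750/well, RPMI, 5% FBS). % activity scaled between DMSO wells and medium-only wells, then curve-fitted and categorized by curve class.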
KB-V1 cytotox: KB-V1 MDR subline cytotoxicity; KB-V1 MDR cells viability, CellTiter-Glo, 72 h; Potency, µM (doses to about 46.1 µM), most hits filed as cytotoxic; 3.4% of 400,000 active; AID 1347076; also: % is scaled to controls: 0 for no effect and ±100 for the full control effect; nearly all actives have a fitted effect of over 60% in size
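Drug-selected KB-V1 cells, grown in DMEM lacking phenol red with 10% FBS, receive compound titrations; after three days at 37 degrees C, surviving cell ATP is quantified by CellTiter-Glo luminescence and responses normalized and curve-fitted.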
Numbers without * were called inactive; i = inactive; u = inconclusive; x = no result shown; [ ] = another dose, or the depositor's remark. The list is not random: actives were taken first. Their share in the collection is about 7.9%. Calls follow the shape of the dose curve; as a rule, active = well fitted curve in the direction sought with a large enough effect; inconclusive = small, poorly fitted or top-dose-only effect, or another doubt; inactive = no such curve, though single readings can be large; an effect the other way counts as inactive or inconclusive. Potency is read from the fitted curve at half-maximal effect.

SMILES	HT1080 IDH1KD tx	MCF10A rereplic	SW480 rereplic	KB-3-1 tox	HT1080-NT tox	KB-V1 cytotox
CC(=O)c1c(C)nc(-c2ccc(Cl)cc2Cl)n1O	-1.1%	3.0%	2.5%	i	1.7%	i
CC(C)Oc1ccc(C(=O)/C=C2/C(=O)Nc3ccccc32)cc1	u	u	u	u	u	i
CCn1c(SCc2cccc(C)c2)nnc1-c1ccccc1	-13.8%	13.9%	-1.3%	i	5.2%	14.6µM*
Cc1ccc(Cl)cc1N1CCN(S(=O)(=O)c2ccc3[nH]c(=O)c(=O)[nH]c3c2)CC1	-5.0%	25.9%	-93.5%	i	-1.8%	i
O=C(NN1CCOCC1)c1cc(-c2cccc(Cl)c2)nc2ccccc12	-11.0%	-2.8%	-1.2%	i	4.4%	11.6µM*
CCCCC(=O)N(C)c1c(CC)nc2c(OCc3ccccc3C)cccn12	-20.0%	x	x	i	-25.0%	u
CCn1c(/C=C/N(C)c2ccccc2)[n+](CC)c2ccc(Cl)cc21	-23.3%	26.6%	3.5%	5.17µM*	7.08µM*	i
C=CCN(CC=C)S(=O)(=O)c1ccc(NC(=S)NC(=O)c2ccco2)cc1	-0.1%[9.24 µM]	5.9%	1.0%	u	-14.5%	13µM*
COc1ccc(OCCn2c(C3CC(=O)N(c4ccc(F)cc4)C3)nc3ccccc32)cc1 (stereo unspecified)	x	x	x	i	x	i
CCCC(=O)Nc1cc(-c2nn(C)c(=O)c3ccccc23)ccc1N1CCOCC1	-7.8%	7.2%	1.5%	i	0.4%	i
NC(CCc1ccccc1)c1csc(NC(=O)NCCc2ccccc2)n1 (stereo unspecified)	16.4µM*	x	x	u	16.4µM*	u
CCc1nnc(NC(=O)c2ccc(S(=O)(=O)N3CCCC(C)C3)cc2)o1 (stereo unspecified)	u	2.2%	u	u	u	u
COc1cc(C(O)c2nc(-c3ccc4ccccc4c3)cs2)ccc1F (stereo unspecified)	u	x	x	i	23.1µM*	u
CN1CCc2c(OCC(=O)N3CCC(Cc4ccccc4)CC3)cccc2C1=O	-25.9%	18.9%	-1.5%	18.4µM*	-25.6%	u
CCCCOC(=S)NC(=O)c1sc2ccccc2c1Cl	11.1%	-0.9%	-6.8%	i	2.3%	i
Fc1cccc2sc(Nc3nnc(-c4ccco4)o3)nc12	-29.9%	7.31µM*	u	u	-23.7%	9.2µM*
O=C(c1ccccc1)[C@@H]1[C@@H]2C(=O)N(c3ccc(F)cc3)C(=O)[C@@H]2C2CCCN21 (stereo partly specified)	23.1µM*	u	u	u	u	i
COc1cc2c(cc1OC)C1=C(C#N)CN(C3CCCCC3)CN1CC2	-2.3%	2.9%	1.0%	i	-22.6%	20.6µM*
NC(=O)c1cc2ccccc2o/c1=N\NC(=O)c1ccco1	7.6%	-1.0%	-11.6%	i	15.2%	u
COc1ccccc1C(=O)N1CCN(c2cccc(Cl)c2)CC1	2.59µM*	u	u	u	2.59µM*	u
CN1CCCC(CN2c3ccccc3Sc3ccccc32)C1 (stereo unspecified)	20.6µM*	-24.8%	u	i	u	u
Cc1ccc(C)c(CSc2nc3ccncc3n2CC(=O)Nc2ccc(C)c(C)c2)c1	x	21.1%	14.4%	x	x	x
c1ccc(COc2cccc(CN3CCN(c4ccccn4)CC3)c2)cc1	1.7%	u	u	i	4.4%	18.4µM*
COc1ccccc1Cn1c(C)c(C(=O)NCc2cccc(C)c2)sc1=O	-10.3%	x	x	i	-10.9%	u
Cc1ccc(N(CC(N)=O)C2SC(=O)N(Cc3ccccc3)C2=O)cc1 (stereo unspecified)	-5.2%	20.6µM*	u	i	0.8%	i
SMILES	HT1080 IDH1KD tx	MCF10A rereplic	SW480 rereplic	KB-3-1 tox	HT1080-NT tox	KB-V1 cytotox
O=C(c1ccc(F)cc1)N1CCN(S(=O)(=O)c2ccc3c(c2)OCCO3)CC1	-3.9%	x	x	i	1.3%	u
O=S(=O)(c1ccc(-c2ccon2)s1)N1CCOCC1	2.1%	19.1%	0.581µM*	i	5.4%	i
CCOC(=O)c1c(-c2ccc(F)cc2)csc1NC(=O)c1c(-c2ccccc2)noc1C	u	u	u	i	-0.1%	u
O=C(NNc1ncnc2c1cnn2-c1cccc(Cl)c1)c1ccco1	-9.1%	u	20.6µM*	i	u	i
Cc1nc(Nc2ccc(O)cc2)c2c3c(sc2n1)CCCC3	-23.8%	u	4.4%	i	u	i
CC(C)(C)NC(=O)NC(=O)CN1CCN(c2ccccc2)CC1	6.3%	-16.9%	-3.7%	i	5.9%	i
O=C1N=C(N2CCCCC2)S/C1=C/C1=Cc2ccccc2OC1	1.4%	18.4µM*	22.9%	i	14.4%	i
COc1ccc(NC(=O)CCOc2ccc(C)cc2)cc1S(=O)(=O)N1CCOCC1	-12.6%	0.8%	-8.8%	i	1.3%	18.4µM*
CC(=O)Nc1cccc(NC(=O)C2C3C=CC(C3)C2C(=O)O)c1 (stereo unspecified)	12.6%	0.4%	-0.9%	i	-0.1%	i
COc1ccc(CNC(=O)c2sc(=O)n(Cc3ccc(C)cc3)c2C)cc1OC	-1.3%	x	x	i	3.7%	18.4µM*
CN(C)c1ccc(NC2=C(Cl)C(=O)c3ccccc3C2=O)cc1	2.31µM*	4.11µM*	2.91µM*	u	3.26µM*	i
CCNC(=S)NCCN1CCOCC1	3.7%	-0.4%	-90.8%	i	4.1%	i
C=CCc1cccc(/C=N/NC(=O)C(C)Nc2ccc(C)cc2)c1O (stereo unspecified)	u	u	16.4µM*	u	-23.5%	20.6µM*

Assay outcomes (PubChem)
